For assay [1], the target named is Cellular tumor antigen p53 (Homo sapiens) (UniProt P04637). Nature of the assay: Primary qHTS for small molecule compounds that upregulate eGFP-tagged delta133p53alpha (in N-terminal) cells. (AID 2060322).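 Further: series mostly up to about 56 µM; 0% = DMSO vehicle and 100% = reference activator; nearly all actives have a fitted effect of over 75% in size.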 Conditions: NCI-H358 eGFP-delta133p53alpha fluorescence, 24 h; activation: stronger effect = higher value. The procedure, abridged: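 NCI-H358 cells pre-induced 24 h with 10 ng/ml doxycycline to express N-terminal eGFP-delta133p53alpha, then dosed 24 h at 37C without doxycycline; fixed, Hoechst-stained, GFP intensity by laser scanning cytometry, normalized to DMSO (0%) and 57.5 uM 5-azacytidine (100%).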
Cellular tumor antigen p53 (Homo sapiens), sequence (P04637 whole entry, looked up): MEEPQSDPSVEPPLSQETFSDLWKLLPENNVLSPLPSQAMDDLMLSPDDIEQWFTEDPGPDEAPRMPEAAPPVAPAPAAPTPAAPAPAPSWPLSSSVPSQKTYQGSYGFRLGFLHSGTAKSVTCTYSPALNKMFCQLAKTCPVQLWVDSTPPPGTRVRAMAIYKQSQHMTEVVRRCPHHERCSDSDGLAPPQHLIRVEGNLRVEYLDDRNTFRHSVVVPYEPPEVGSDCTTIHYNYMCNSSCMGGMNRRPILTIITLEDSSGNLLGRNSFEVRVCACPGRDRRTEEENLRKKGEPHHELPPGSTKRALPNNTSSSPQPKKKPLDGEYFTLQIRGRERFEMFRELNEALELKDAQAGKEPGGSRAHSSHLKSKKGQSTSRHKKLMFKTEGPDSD

The target in assay [2] is Aldehyde dehydrogenase, mitochondrial (Homo sapiens) (UniProt P05091). Nature of the assay: qHTS for Inhibitors of the Aldehyde Dehydrogenase Family (ALDH2) Primary screen (AID 2061308).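 Further: plate controls were vehicle for no effect and reference inhibitor for full effect; nearly all actives have a fitted effect of over 55% in size.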
Assay [3] concerns the target Retinaldehyde dehydrogenase 3 (Homo sapiens) (UniProt P47895). Nature of the assay: qHTS for Inhibitors of the Aldehyde Dehydrogenase Family (ALDH1A3) Validation screen (AID 2061312). Further: on the % scale 0 is the no-effect control and ±100 the full control effect; nearly all actives have a fitted effect of over 45% in size.
Assay [4] shares this target. The experiment in a line: qHTS for Inhibitors of the Aldehyde Dehydrogenase Family (ALDH1A3) Primary screen (AID 2061315).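 Further: plate controls were DMSO vehicle for no effect and reference inhibitor for full effect.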
Assay [5] can be described thus: BET inhibitor-based combinations targeting novel dependencies in MECOM-rearranged (r) AML: OCI-AML3 cell line (AID 2202232). Further: nearly all actives have a fitted effect of over 35% in size. Further: potency means the concentration at half of the fitted maximal effect. Conditions: Potency: OCI-AML3 viability. A digest of the protocol: (§1)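 Here, 11-point titrations of each agent were applied to 500 seeded cells and incubated 48 hr; CellTiter-Glo signal, scaled against DMSO and empty wells, was integrated as AUC, then Z-scored within the individual line.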

A short description of assay [6]: BET inhibitor-based combinations targeting novel dependencies in MECOM-rearranged (r) AML: UCSD-AML1 cell line (AID 2202235). Further: nearly all actives have a fitted effect of over 40% in size. Further: potency means the concentration at half of the fitted maximal effect. The procedure, abridged:
(§2)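 Normalized to DMSO and empty-well controls, the luminescence data from CellTiter-Glo after 48 hr drug exposure were fitted across 11 concentrations. Reported metrics are area under the dose-response curve and its Z-transformed form.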

Assay [7] can be described thus: BET inhibitor-based combinations targeting novel dependencies in MECOM-rearranged (r) AML: AML-191 cell line (AID 2202236; further: nearly all actives have a fitted effect of over 35% in size; further: potency means the concentration at half of the fitted maximal effect). The procedure, abridged: as §1
The nature of assay [8]: BET inhibitor-based combinations targeting novel dependencies in MECOM-rearranged (r) AML: HNT-34 cell line (AID 2202234).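 Further: plate controls were vehicle wells for no effect and cell-free wells for full effect; nearly all actives have a fitted effect of over 35% in size.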 A digest of the protocol: as §2
The nature of assay [9]: BET inhibitor-based combinations targeting novel dependencies in MECOM-rearranged (r) AML: AML-194 cell line (AID 2202237;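 further: plate controls were vehicle wells for no effect and wells without cells for full effect; nearly all actives have a fitted effect of over 40% in size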). The procedure, abridged: as §1

“And” between values parts separate entries of the source, which are not always exact repeats. Identical values can stand only once. Inconclusive results are not listed. A number with no mark means an inactive call. The source made the active and inactive calls. The call rests on the fitted dose curve; in most records, active means well fitted curve in the direction sought with a large enough effect; inconclusive means small, poorly fitted or top-dose-only effect, or another doubt; inactive means no such curve, though single readings can be large; an effect the other way counts as inactive or inconclusive.

As for `Cc1sc2c(c1C)C(c1ccc(Cl)cc1)=N[C@@H](CC(N)=O)c1nnc(C)n1-2`, the activation in [1] was 10%. The Potency entry in assay [2], in assay [3] and in assay [4] was “inactive” each time. Besides, the Potency in assay [5] was 0.105 µM (active).

Turning to `CCNC(=O)CC1N=C(c2ccc(Cl)cc2)c2cc(OC)ccc2-n2c(C)nnc21` (stereo unspecified), the activation in assay [1] was -24.1% and -15% and -22.4%. In addition, the Potency result in [2], in assay [3] and in [4] was “inactive” in each case. The values for the Potency in [6] and in assay [7] were 9.34 µM (active) and 13.2 µM (active), respectively.

Take `C=C[C@H]1[C@H](O[C@@H]2O[C@H](CO)[C@@H](O)[C@H](O)[C@H]2O)OC=C2C(=O)OCC[C@H]21`: the activation in assay [1] was 6.11%. Besides, the Potency entry in assay [2] and in assay [4] was “inactive” in each case.

For `C[C@]12CC[C@H]3[C@@H]([C@H](O)CC4=CC(=O)CC[C@@]43C)[C@@H]1CC[C@@H]2O`, in assay [1], the activation was -2.33%. For the same molecule, the Potency entry in assay [2] and in assay [4] was “inactive” throughout.

Turning to `O=C(Oc1ccc([N+](=O)[O-])cc1)N1CCN(Cc2cccc(Oc3ccccc3)c2)CC1`, the activation in assay [1] was 1.36% and 1.43%. For the same molecule, the Potency result in assay [2], in [3], in assay [4], in [5], in [8] and in assay [6] was “inactive” throughout. Also, the Potency entry in assay [7] and in assay [9] was “inactive” in each case.

Turning to `CC[C@H]1C[C@H]2[C@@H]3CCC4=CC(=O)CC[C@@H]4[C@H]3CC[C@]2(C)[C@H]1O`, in assay [1], the activation is 5.67%. For the same molecule, the Potency result in assay [2] and in assay [4] was “inactive” throughout.

As to `CN1CCCCC1Cn1cc(C(=O)c2cc([N+](=O)[O-])ccc2I)c2ccccc21` (stereo unspecified), the activation in assay [1] was 23.9%. Further, the Potency result in [2], in assay [3] and in assay [4] was “inactive” throughout.

Regarding `CN1CCc2cc3c(cc2C1C1OC(=O)c2c1ccc1c2OCO1)OCO3` (stereo unspecified), the activation in [1] was -26%. Also, the Potency entry in assay [2] and in assay [4] was “inactive” throughout.

For the origin of these results see PubChem BioAssay (NCATS).
